Source: ChEMBL document CHEMBL3988442, “University of Dundee, Small-Polar-MMV Screening Library” (2021)
The whole screen tested about 69,000 compounds, of which about 50 (0.07%) showed an effect of 50% or more. Many of the other results were omitted from the sample, so strong results are more common in it than they were.

molecular target: Lysine--tRNA ligase (Plasmodium falciparum (isolate 3D7)) (UniProt Q8IDJ8); assay: Pf-KRS-1 (Lysyl-RNA Synthetase-1, KRS-1, cytosolic KRS) from Plasmodium falciparum. Inhibitor assay, 384 well plate, luminescence read.; format: functional; parameters: scale not given: in the data most compounds retested in dose-response had high values; settings: 30 µM
Sequence (Q8IDJ8 1-583): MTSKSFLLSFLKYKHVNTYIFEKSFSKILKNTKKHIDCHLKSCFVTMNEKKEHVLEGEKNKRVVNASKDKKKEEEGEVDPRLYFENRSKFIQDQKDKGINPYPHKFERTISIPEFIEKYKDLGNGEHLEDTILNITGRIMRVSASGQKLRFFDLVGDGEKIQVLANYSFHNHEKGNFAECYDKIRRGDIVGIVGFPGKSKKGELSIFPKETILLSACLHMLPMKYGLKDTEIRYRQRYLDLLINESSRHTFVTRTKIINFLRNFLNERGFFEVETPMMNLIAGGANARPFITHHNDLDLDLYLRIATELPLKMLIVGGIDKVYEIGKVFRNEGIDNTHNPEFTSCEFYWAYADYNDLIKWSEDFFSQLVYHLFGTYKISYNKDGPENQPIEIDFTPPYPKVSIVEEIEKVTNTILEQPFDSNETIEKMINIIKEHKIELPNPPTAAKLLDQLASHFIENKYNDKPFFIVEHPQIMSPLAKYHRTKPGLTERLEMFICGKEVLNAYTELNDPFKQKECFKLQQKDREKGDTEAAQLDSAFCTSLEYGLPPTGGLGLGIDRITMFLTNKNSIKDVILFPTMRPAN

Compared with `COC(=O)c1ccc2ccn(CC3CCCO3)c(=O)c2c1` (stereo not drawn), `COC(=O)c1ccc2ccn(CC3CCCCO3)c(=O)c2c1` (stereo not drawn) is higher in Percent Effect: 12.9% for the first, 78.6% for the second.

Compared with `COC(=O)c1ccc2ccn(CC3COCCO3)c(=O)c2c1` (stereo not drawn), `COC(=O)c1ccc(CNC(=O)Nc2ccc(=O)n(C)c2)cc1` is lower in Percent Effect: 26.4% for the first, -0.542% for the second.

Compared with `O=C(N1CCCO1)[C@@]12CCO[C@@H]1CCN(Cc1cccnc1)C2`, `Cc1ncsc1CN1C[C@H](C(=O)N2CCCO2)[C@@H]2CCO[C@@H]2C1` is lower in Percent Effect: 0.613% for the first, 0.217% for the second.

First: CN1C(=O)CO[C@H]2CCN(C(=O)Cc3ccc4c(c3)CCCC4)CC[C@@H]21
Second: Cn1cc(NC(=O)N2CCC(CN3CCCC3)CC2)ccc1=O
The Percent Effect of the first is lower: 0.27% for the first, 0.985% for the second.

First: CCn1nc2c(cc1=O)CN(CC1CCCCO1)CC2 (stereo not drawn)
Second: CCCn1nc2c(cc1=O)CN(CC1CCCCO1)CC2 (stereo not drawn)
The Percent Effect of the first is lower: -3.92% for the first, 8.29% for the second.

Compared with `Cc1ncc2c(n1)CN(CC1CCCCO1)CC2` (stereo not drawn), `CCc1ncc2c(n1)CN(CC1CCCCO1)CC2` (stereo not drawn) is lower in Percent Effect: 76.2% for the first, 17.1% for the second.

Compared with `c1ncc2c(n1)CN(CC1CCCCO1)CC2` (stereo not drawn), `CC(C)c1ncc2c(n1)CN(CC1CCCCO1)CC2` (stereo not drawn) is lower in Percent Effect: 84.6% for the first, 2.58% for the second.

Compared with `Cc1cc(CN2CCc3cncnc3C2)no1`, `Cn1nc2c(cc1=O)CN(CC1CCCCO1)CC2` (stereo not drawn) is higher in Percent Effect: 8.95% for the first, 50.5% for the second.

Going from `CC(C)n1nc2c(cc1=O)CN(CC1CCCCO1)CC2` (stereo not drawn) to `CC(C)C1CCCN1C(=O)Nc1ccc(=O)n(C)c1` (stereo not drawn), the Percent Effect rises from 11.8% to 81%.

Compared with `COCCN1CCO[C@H]2CN(Cc3cccc(C)n3)C[C@H]21`, `Cc1cccc(CN2C[C@H](NS(C)(=O)=O)[C@@H]3OCCC[C@@H]32)n1` is lower in Percent Effect: 2.71% for the first, 0.332% for the second.

First: CO[C@H]1CN(CC2CCOCC2)[C@@H]2CCCO[C@H]12
Second: CO[C@H]1CC[C@H]2[C@H]1OCCN2C(=O)CC1=CCCCC1
The Percent Effect of the first is lower: 3.3% for the first, 18.1% for the second.

Going from `Cc1noc([C@]23COC[C@H]2CN(C(C)C)C3)n1` to `O=C(NC1CC(F)(F)C1)[C@]12COC[C@H]1CN(Cc1ccsc1)C2`, the Percent Effect rises from 2.71% to 3.2%.

Going from `COCCn1cc(NC(=O)NC(C)CCc2ccccc2)ccc1=O` (stereo not drawn) to `COCCn1cc(NC(=O)C(C)CCc2ccccc2F)ccc1=O` (stereo not drawn), the Percent Effect falls from 64.7% to 34.2%.

Compared with `CC(CCc1ccccc1)NC(=O)Nc1cnn(CC(N)=O)c1` (stereo not drawn), `Cn1cc(NC(=O)NCc2ccsc2)ccc1=O` is higher in Percent Effect: 2.54% for the first, 73.2% for the second.

Going from `CCCN1CCN(C(=O)c2cc3ccccc3cn2)[C@H]2CS(=O)(=O)C[C@H]21` to `COCc1cnc2n1CCN(C(=O)c1ccc3ccccc3n1)C2C` (stereo not drawn), the Percent Effect rises from 4.93% to 10.7%.

Compared with `Cc1ccc(-c2ccc(C3CNCCO3)nc2)cc1` (stereo not drawn), `Cc1ccc(S(=O)(=O)N2C[C@@H]3CCN[C@@H]3C2)cc1` is lower in Percent Effect: 5.24% for the first, 2.57% for the second.

First: O=c1[nH]c2c(c(=O)n1C1CCCCC1)CCC2Nc1ccccc1Cl (stereo not drawn)
Second: O=c1[nH]c2c(c(=O)n1C1CCCCC1)CCC2Nc1ccccc1 (stereo not drawn)
The Percent Effect of the first is higher: 61.5% for the first, 24.4% for the second.

Compared with `O=c1[nH]c2c(c(=O)n1C1CCCCC1)CCC2Nc1ccccn1` (stereo not drawn), `O=c1[nH]c2c(c(=O)n1C1CCCCC1)CCC2NCc1ccccc1` (stereo not drawn) is lower in Percent Effect: 28.1% for the first, 11.2% for the second.

Going from `O=c1[nH]c2c(c(=O)n1C1CCCCC1)CCC2NCCc1ccccc1` (stereo not drawn) to `Cc1cccc(NC2CCc3c2[nH]c(=O)n(C2CCCCC2)c3=O)c1C` (stereo not drawn), the Percent Effect falls from 55.6% to 32.2%.

Going from `COC[C@@]12CCO[C@@H]1CCN(Cc1ccccc1OC)C2` to `Cc1ccoc1C(=O)N1CC[C@H]2OCC[C@@]2(COCc2ccncc2)C1`, the Percent Effect falls from 6.78% to 6.75%.

First: CC(=O)N1CCO[C@@H]2CN(S(=O)(=O)C3CC3)CC[C@@H]2C1
Second: O=C(CC1CCCC1)N1C[C@@H]2CCN(c3cccnc3)C[C@@H]2C1
The Percent Effect of the first is higher: 2.76% for the first, 1.75% for the second.

Going from `CN(Cc1ccsc1)C(=O)Nc1ccc(=O)n(C)c1` to `Cn1cc(NC(=O)CCc2ccsc2)ccc1=O`, the Percent Effect falls from 28.4% to 7.87%.

Compared with `O=C(NCc1ccoc1)Nc1ccc(CN2CCOC2=O)cc1`, `COc1ccc(CNC(=O)Nc2ccc(CN3CCOC3=O)cc2)cc1` is lower in Percent Effect: 2.38% for the first, 0.788% for the second.

Going from `COc1ccc(CNC(=O)Nc2ccc(=O)n(C)c2)cc1` to `Cn1cc(NC(=O)NCc2ccoc2)ccc1=O`, the Percent Effect falls from 77.6% to 58.5%.

First: Cc1nnc(NC(=O)NCc2ccoc2)s1
Second: Cc1cc(=O)n(C)cc1NC(=O)Cc1cccc(F)c1
The Percent Effect of the first is lower: 0.941% for the first, 19.8% for the second.

Going from `COCC(=O)N1C[C@H]2CCC[C@@]2(COC)C1` to `CCOCC(=O)N1CC[C@@H]2O[C@@H](C)C[C@H]2C1`, the Percent Effect falls from 3.43% to 2.15%.

Compared with `O=C(c1cccnc1)N1C[C@H]2CN(Cc3cccc(F)c3)C(=O)[C@H]2C1`, `Cn1cc(NC(=O)N2CCCC2c2cccnc2)ccc1=O` (stereo not drawn) is lower in Percent Effect: 7.87% for the first, 4.14% for the second.

Compared with `CO[C@H]1CCN(C2CCC2)[C@@H]2CN(Cc3ccncc3)C[C@H]12`, `CO[C@@H]1CCN(S(=O)(=O)c2cccnc2)[C@@H]2CN(CC3CC3)C[C@@H]21` is higher in Percent Effect: 3% for the first, 4.3% for the second.

First: O=C(NC1CCCC1)[C@H]1CC[C@@H]2[C@@H](CCN2c2ncc(F)cn2)O1
Second: O=C(c1c[nH]nn1)N1CCCC1C1CCCCC1 (stereo not drawn)
The Percent Effect of the first is lower: -0.28% for the first, 85.6% for the second.

Going from `CO[C@H]1CC[C@H]2[C@H]1OCCN2Cc1ccc(F)c(F)c1` to `O=C1CO[C@H]2CN(C3CCOCC3)C[C@H]2N1Cc1ccccn1`, the Percent Effect rises from -6.11% to 2.85%.

Going from `c1coc(-c2nc3c(c(N4CCCN5CCC[C@H]5C4)n2)CCNCC3)c1` to `O=c1c(CN2CC3CCCN3C[C@@H]2CCO)coc2ccc(Cl)cc12` (stereo partly drawn), the Percent Effect rises from 0.644% to 0.683%.

First: Cc1cc(=O)n(C)cc1NC(=O)Cc1ccc(C(F)(F)F)cc1
Second: Cc1cc(=O)n(C)cc1NC(=O)Cc1cc(F)ccc1F
The Percent Effect of the first is lower: 1.6% for the first, 69.1% for the second.

Going from `COc1ccc(CN2C[C@@H]3COC[C@@H](CC(=O)N4CCCC4)[C@@H]3C2)cc1` to `O=c1c(CN2CCCCC2)coc2ccc(Cl)cc12`, the Percent Effect rises from 4.49% to 62.1%.

Compared with `O=c1c(CN2CCOCC2)coc2ccc(Cl)cc12`, `O=C1CC[C@]2(CC[C@@H](NCc3ccc4c(c3)OCO4)CC2)N1` is lower in Percent Effect: 28.3% for the first, -2.96% for the second.

Going from `Cc1ccc(S(=O)(=O)N2C[C@@H]3C[C@@H](NC(=O)C(C)(C)C)[C@@H]3C2)cc1` to `Cn1cc(NC(=O)N2CCC(c3ccccc3)CC2)ccc1=O`, the Percent Effect rises from 6.48% to 45.4%.

Compared with `Cn1cc(C(C)(O)CNc2ccc(Cl)c(C#N)n2)cn1` (stereo not drawn), `CC(O)(CNc1ccc(Cl)c(C#N)n1)c1ccsc1` (stereo not drawn) is higher in Percent Effect: 18.4% for the first, 59% for the second.

First: CC(O)(CNc1ccc(Cl)c(C#N)n1)c1ccccc1 (stereo not drawn)
Second: Cn1cc(NC(=O)N2CCC2c2ccccc2)ccc1=O (stereo not drawn)
The Percent Effect of the first is lower: 8.49% for the first, 20.1% for the second.

First: O=C(c1ccc(=O)[nH]n1)N1CCCC1C1CCCC1 (stereo not drawn)
Second: O=C(c1cnc2[nH]c(=O)[nH]c(=O)c2c1)N1CCCC1C1CCCCC1 (stereo not drawn)
The Percent Effect of the first is higher: 9.62% for the first, 2.68% for the second.

Going from `COC[C@@]12CC[C@@H](N3CCOCC3)C[C@H]1CCN(c1nc(CO)cs1)C2` to `Cn1cc(NC(=O)N2CCCC2c2ccccn2)ccc1=O` (stereo not drawn), the Percent Effect rises from 10.3% to 78.9%.
